Assay results as given in PubChem BioAssay (Tox21).
Inconclusive results are not listed. The source made the active and inactive calls. Unless noted, calls come from the whole dose curve.

Columns and labels:
[1] = Nuclear factor erythroid 2-related factor 2/antioxidant responsive element (Nrf2/ARE) small molecule agonists: qHTS cell viability counter screen in human keratinocytes (AID 1919968; active = well fitted curve in the direction sought with a large enough effect in the repeat runs; an effect the other way counts as inactive or inconclusive; note: nearly all actives have a fitted effect of over 55% in size)
Procedure, shortened: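 KeratinoSens HaCaT cells, 1,500/well, preincubated 5 h, then exposed to compounds in DMSO for 23 h at 37 C/5% CO2. Viability read as CellTiter-Fluor fluorescence after 1 h, in the same wells as the ARE-luciferase read.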

[2] = target: Gonadotropin-releasing hormone receptor (Homo sapiens) (UniProt P30968); assay: Human gonadotropin-releasing hormone receptor (GnRHR) small molecule agonists, calcium flux assay in GnRHR-HEK293 cells (AID 1920063); note: nearly all actives have a fitted effect of over 35% in size; note: potency is the fitted concentration of half-maximal effect
Gonadotropin-releasing hormone receptor (Homo sapiens), sequence (P30968 whole entry, looked up): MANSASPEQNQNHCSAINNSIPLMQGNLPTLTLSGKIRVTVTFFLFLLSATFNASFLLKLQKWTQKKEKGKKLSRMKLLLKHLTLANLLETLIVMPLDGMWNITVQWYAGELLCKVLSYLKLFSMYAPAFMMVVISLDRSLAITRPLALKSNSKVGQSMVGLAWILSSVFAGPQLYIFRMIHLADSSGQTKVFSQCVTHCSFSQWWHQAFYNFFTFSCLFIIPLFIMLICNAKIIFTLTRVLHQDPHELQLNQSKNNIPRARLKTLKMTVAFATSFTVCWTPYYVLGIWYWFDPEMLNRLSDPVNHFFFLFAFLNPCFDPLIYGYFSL
Procedure, shortened: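 HEK293 cells stably expressing human GnRHR were dye-loaded for 1 h at 37 C. Compound was added in agonist mode and fluorescence (Ex/Em 480/540) recorded kinetically for 3 min. Fifteen concentrations, triplicates.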

[3] = target: KiSS-1 receptor (Homo sapiens) (UniProt Q969F8); assay: Human kisspeptin (KISS1R) small molecule agonists, calcium flux assay in KISS1R-HEK293 cells (AID 1920064; active = well fitted curve in the direction sought with a large enough effect in the repeat runs; an effect the other way counts as inactive or inconclusive)
KiSS-1 receptor (Homo sapiens), sequence (Q969F8 whole entry, looked up): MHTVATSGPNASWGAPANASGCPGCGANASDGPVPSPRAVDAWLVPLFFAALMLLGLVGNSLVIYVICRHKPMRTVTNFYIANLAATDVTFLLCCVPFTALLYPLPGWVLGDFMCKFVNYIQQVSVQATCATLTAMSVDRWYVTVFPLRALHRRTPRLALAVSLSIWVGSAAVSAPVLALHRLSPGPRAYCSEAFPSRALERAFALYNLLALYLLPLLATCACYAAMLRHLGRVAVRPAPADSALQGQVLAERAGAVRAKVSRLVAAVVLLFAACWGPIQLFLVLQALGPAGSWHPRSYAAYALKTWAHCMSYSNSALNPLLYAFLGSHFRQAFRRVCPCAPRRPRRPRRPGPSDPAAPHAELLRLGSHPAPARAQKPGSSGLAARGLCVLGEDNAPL
Procedure, shortened: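 HEK293 cells stably expressing human KISS1R were loaded with calcium dye for 1 h at 37 C, then given compound; fluorescence (Ex/Em 480/540) was read kinetically for 3 min. Fifteen concentrations, triplicate.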

[4] = G protein-coupled receptor (GPCR) small molecule agonists, calcium flux assay: HEK293 wild type cell line counter screen (AID 1920065)
Procedure, shortened: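 Wild-type HEK293 cells plated 18 h, loaded with calcium dye 1 h at 37 C, then compounds added in agonist mode (ATP as positive control). Kinetic fluorescence Ex/Em 480/540 recorded 3 min at 1 sec intervals; 15 concentrations, triplicate.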

[5] = p53 small molecule agonists, cell-based qHTS assay with human liver microsomes (AID 1963577);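 note: p53 response element beta-lactamase reporter cells with liver microsomes plus NADPH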
Procedure, shortened: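 With metabolic activation: human liver microsomes (0.5 mg/mL final) plus NADPH (0.5 mg/mL final) added alongside compounds to p53RE-bla cells; 16 h 37 C exposure; beta-lactamase read by LiveBLAzer fluorescence.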

[6] = p53 small molecule agonists, cell-based qHTS assay with rat liver microsomes (AID 1963578)
Procedure, shortened: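 Metabolic activation by rat liver microsomes and NADPH, each 0.5 mg/mL final, added right after compounds to p53RE-bla reporter cells (4,000/well, plated 5 h earlier). 16 h at 37 C, then LiveBLAzer substrate for 2 h at room temperature in the dark; fluorescence read-out.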

[7] = p53 small molecule agonists, cell-based qHTS assay with human liver microsomes: qHTS cell viability counter screen (AID 1963579); note: nearly all actives have a fitted effect of over 45% in size
Procedure, shortened: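 Metabolic activation used human liver microsomes and NADPH, both 0.5 mg/mL final, over 16 hours at 37 C on p53RE-bla cells (4,000/well). Cytotoxicity measured by CellTiter-Glo luminescence, 30 min at room temperature.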

[8] = p53 small molecule agonists, cell-based qHTS assay with rat liver microsomes: qHTS cell viability counter screen (AID 1963580); note: nearly all actives have a fitted effect of over 45% in size
Procedure, shortened: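 p53RE-bla HCT-116 cells were exposed 16 h at 37 C to compounds with rat liver microsomes (0.5 mg/mL) and NADPH (0.5 mg/mL). Viability was measured in the same wells as ATP content by CellTiter-Glo luminescence.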

[9] = p53 small molecule agonists, cell-based qHTS assay (AID 1963582; active = well fitted activation curve with a large enough effect in the signal ratio in the repeat runs, not every such curve was filed as active; the % refers to the signal ratio)
Procedure, shortened: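 p53RE-bla reporter cells, compounds added in DMSO after 5 h plating, incubated 16 h at 37 C. Beta-lactamase read via 2 h room-temperature LiveBLAzer B/G FRET substrate, fluorescence intensity.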

[10] = target: 5-hydroxytryptamine receptor 2A (Homo sapiens) (UniProt P28223); assay: 5-hydroxytryptamine receptor 2A (HTR2A) small molecule antagonists, cell-based qHTS assay (AID 1963586); note: nearly all actives have a fitted effect of over 45% in size; note: potency is the fitted concentration of half-maximal effect
5-hydroxytryptamine receptor 2A (Homo sapiens), sequence (P28223 whole entry, looked up): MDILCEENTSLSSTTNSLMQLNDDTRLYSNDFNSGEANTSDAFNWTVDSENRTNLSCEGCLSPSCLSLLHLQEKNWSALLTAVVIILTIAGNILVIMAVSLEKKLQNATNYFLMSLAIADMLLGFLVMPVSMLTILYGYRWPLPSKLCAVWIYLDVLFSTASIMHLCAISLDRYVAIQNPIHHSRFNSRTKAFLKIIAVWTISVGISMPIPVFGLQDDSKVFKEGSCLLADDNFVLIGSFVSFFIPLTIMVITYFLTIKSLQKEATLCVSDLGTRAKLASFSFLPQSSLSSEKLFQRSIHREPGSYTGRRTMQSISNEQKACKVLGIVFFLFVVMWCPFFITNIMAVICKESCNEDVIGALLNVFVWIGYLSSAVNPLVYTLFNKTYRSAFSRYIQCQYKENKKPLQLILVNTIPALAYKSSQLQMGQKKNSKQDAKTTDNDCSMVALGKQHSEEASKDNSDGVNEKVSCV
Procedure, shortened: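 Antagonist-mode intracellular calcium assay: DOI (4 nM) added after 5 min compound pre-incubation at room temperature to dye-loaded HTR2A-CHO cells. Fluorescence followed for 3 min, sampled every second.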

[11] = target: 5-hydroxytryptamine receptor 2A (Homo sapiens) (UniProt P28223); assay: 5-hydroxytryptamine receptor 2A (HTR2A) small molecule agonists, cell-based qHTS assay (AID 1963587); note: nearly all actives have a fitted effect of over 30% in size; note: potency is the fitted concentration of half-maximal effect
Procedure, shortened: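 CHO cells stably expressing human HTR2A, plated 18 h, loaded with calcium dye 1 h at 37 C. Agonist mode: compounds added and intracellular calcium fluorescence recorded kinetically for 2 min at 1 sec intervals.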

[12] = target: Muscarinic acetylcholine receptor M1 (Homo sapiens) (UniProt P11229); assay: Cholinergic receptor muscarinic 1 (CHRM1) small molecule antagonists, cell-based qHTS assay (AID 1963588); note: nearly all actives have a fitted effect of over 40% in size; note: potency is the fitted concentration of half-maximal effect
Muscarinic acetylcholine receptor M1 (Homo sapiens), sequence (P11229 whole entry, looked up): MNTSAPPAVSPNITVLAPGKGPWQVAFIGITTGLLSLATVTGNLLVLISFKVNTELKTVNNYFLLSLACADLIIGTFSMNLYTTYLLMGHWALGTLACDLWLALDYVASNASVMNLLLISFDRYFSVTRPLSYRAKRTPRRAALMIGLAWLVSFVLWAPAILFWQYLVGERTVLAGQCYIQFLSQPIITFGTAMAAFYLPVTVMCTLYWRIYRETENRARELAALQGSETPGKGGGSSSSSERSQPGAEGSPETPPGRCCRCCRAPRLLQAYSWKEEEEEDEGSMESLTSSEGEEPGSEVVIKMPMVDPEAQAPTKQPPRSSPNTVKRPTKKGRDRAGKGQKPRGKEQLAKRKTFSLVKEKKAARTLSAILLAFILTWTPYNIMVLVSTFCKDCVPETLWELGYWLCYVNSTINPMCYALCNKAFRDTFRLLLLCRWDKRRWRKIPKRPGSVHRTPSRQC
Procedure, shortened: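 CHRM1-CHO calcium-flux assay, antagonist mode. Cells were seeded 18 h, dye-loaded 1 h at 37 C and given compound for 5 min at RT, then acetylcholine was added at 50nM. FDSS fluorescence was read 3 min; 15 concentrations, three runs.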

[13] = target: Muscarinic acetylcholine receptor M1 (Homo sapiens) (UniProt P11229); assay: Cholinergic receptor muscarinic 1 (CHRM1) small molecule agonists, cell-based qHTS assay (AID 1963589); note: nearly all actives have a fitted effect of over 35% in size
Procedure, shortened: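 CHO cells stably expressing human CHRM1 were loaded with calcium dye for 1 h at 37 C, then compound was added in agonist mode. Intracellular calcium fluorescence was followed kinetically at 1 s intervals. Fifteen concentrations were tested in three independent runs.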

[14] = cAMP Responsive Elements (CRE) small molecule agonists, cell-based qHTS assay (AID 1963590)
Procedure, shortened: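 CRE-bla HEK 293T cells, 2,000/well in DMEM with 10% dialyzed FBS and 25 mM HEPES, pre-incubated 18 h at 37 C, then exposed to compound 3 h at 37 C. Beta-lactamase reporter read with LiveBLAzer B/G FRET substrate after 2 h at room temperature.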

[15] = cAMP Responsive Elements (CRE) small molecule antagonists, cell-based qHTS assay (AID 1963591; active = well fitted inhibition curve with a large enough effect in the signal ratio in the repeat runs, not every such curve was filed as active; the % refers to the signal ratio)
Procedure, shortened: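 CRE-bla HEK293T cells plated 18 h, then given compound plus NKH477 at 0.25 uM final for 3 h at 37C. Beta-lactamase reporter read with LiveBLAzer B/G FRET substrate after 2 h at room temperature.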

[16] = target: Beta-2 adrenergic receptor (Homo sapiens) (UniProt P07550); assay: Adrenergic beta2 receptor (ADRB2) small molecule antagonists, cell-based qHTS assay (AID 1963592); note: nearly all actives have a fitted effect of over 50% in size; note: potency is the fitted concentration of half-maximal effect; for activity change, negative = inhibition: series mostly up to about 92 µM
Beta-2 adrenergic receptor (Homo sapiens), sequence (P07550 whole entry, looked up): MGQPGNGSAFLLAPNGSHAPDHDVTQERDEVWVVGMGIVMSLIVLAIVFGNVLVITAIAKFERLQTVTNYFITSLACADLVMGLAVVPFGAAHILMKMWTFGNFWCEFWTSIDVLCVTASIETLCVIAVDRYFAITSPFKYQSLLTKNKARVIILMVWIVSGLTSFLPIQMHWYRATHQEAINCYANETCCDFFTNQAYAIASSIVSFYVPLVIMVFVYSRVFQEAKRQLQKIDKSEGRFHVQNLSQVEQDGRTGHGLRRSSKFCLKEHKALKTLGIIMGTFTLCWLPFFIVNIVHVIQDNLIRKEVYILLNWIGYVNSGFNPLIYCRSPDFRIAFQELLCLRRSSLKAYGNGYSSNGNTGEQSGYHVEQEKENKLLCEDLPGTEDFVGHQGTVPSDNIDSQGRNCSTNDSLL
Procedure, shortened: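 Cells (CHO, stable ADRB2 overexpression) incubated 18-20hr at 37C; compounds added from DMSO; agonist mix (1nM isoproterenol, 100uM IBMX, 25uM Ro-20-1724) added; 0.5hr RT; d2-cAMP and anti-cAMP-cryptate added; 1hr RT; 665/615 nm read.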

[17] = target: D(2) dopamine receptor (Homo sapiens) (UniProt P14416); assay: Dopamine D2 receptor (DRD2) small molecule agonists, cell-based qHTS assay (AID 1963594); note: nearly all actives have a fitted effect of over 35% in size
D(2) dopamine receptor (Homo sapiens), sequence (P14416 whole entry, looked up): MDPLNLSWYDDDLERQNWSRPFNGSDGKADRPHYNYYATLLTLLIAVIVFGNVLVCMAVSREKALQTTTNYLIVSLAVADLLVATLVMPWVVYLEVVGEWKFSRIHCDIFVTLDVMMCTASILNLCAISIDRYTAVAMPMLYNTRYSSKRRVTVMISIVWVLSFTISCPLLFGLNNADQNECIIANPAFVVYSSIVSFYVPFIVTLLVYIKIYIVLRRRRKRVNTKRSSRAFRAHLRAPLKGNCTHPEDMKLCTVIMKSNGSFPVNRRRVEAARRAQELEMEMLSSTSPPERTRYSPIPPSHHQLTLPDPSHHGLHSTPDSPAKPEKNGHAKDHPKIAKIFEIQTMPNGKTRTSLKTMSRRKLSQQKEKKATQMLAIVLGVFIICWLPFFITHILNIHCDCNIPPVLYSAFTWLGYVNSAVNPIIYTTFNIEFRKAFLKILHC
Procedure, shortened: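 HEK293 cells stably expressing human DRD2, pre-treated with PDE inhibitor Ro20-1724 (0.1 mM final) and compound 10 min at room temperature, then stimulated with NKH477 (200nM […]) for 30 min. cAMP read by HTRF (665/620 nm).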

[18] = target: D(2) dopamine receptor (Homo sapiens) (UniProt P14416); assay: Dopamine D2 receptor (DRD2) small molecule antagonists, cell-based qHTS assay (AID 1963595; active = well fitted inhibition curve with a large enough effect in the signal ratio in the repeat runs, with a control signal flat; the % refers to the signal ratio)
Procedure, shortened: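 In this cell-based antagonist screen, compounds act for 10 min at room temperature before a 30 min challenge with 12 nM quinpirole and 200 nM NKH477. cAMP is quantified by HTRF competition in DRD2-HEK293 cells containing 0.1 mM Ro20-1724.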

[19] = p53 small molecule agonists, cell-based qHTS assay: qHTS cell viability counter screen (AID 1963581); note: nearly all actives have a fitted effect of over 45% in size
Procedure, shortened: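 p53RE-bla HCT-116 cells, compounds added 5 h after plating and incubated 16 h at 37 C. Cytotoxicity measured in the same wells as intracellular ATP by CellTiter-Glo luminescence after 30 min at room temperature.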
% is set by controls: 0 for no effect and ±100 for the full control effect.

Oc1ccc(I)cc1
inactive: Potency [1] | Potency [2] | Potency [3] | Potency [4] | Potency [5] | Potency [6] | Potency [7] | Potency [8] | Potency [9] | Potency [10] | Potency [11] | Potency [12] | Potency [13] | Potency [14] | Potency [15] | Potency [16] | Potency [17] | Potency [18]

Cc1cc(C)c(C(=O)P(=O)(C(=O)c2c(C)cc(C)cc2C)c2ccccc2)c(C)c1
inactive: Potency [1] | Potency [2] | Potency [3] | Potency [4] | Potency [5] | Potency [6] | Potency [7] | Potency [8] | Potency [19] | Potency [10] | Potency [11] | Potency [13] | Potency [14] | Potency [16] | Potency [17] | Potency [18]

BrCC(Br)C1CCC(Br)C(Br)C1 (stereo unspecified)
inactive: Potency [1] | Potency [2] | Potency [3] | Potency [4] | Potency [5] | Potency [6] | Potency [7] | Potency [8] | Potency [19] | Potency [10] | Potency [11] | Potency [13] | Potency [14] | Potency [15] | Potency [17] | Potency [18]

CCCN(CC)CC1COC2(CCC(C(C)(C)C)CC2)O1 (stereo unspecified)
inactive: Potency [1] | Potency [2] | Potency [3] | Potency [4] | Potency [5] | Potency [6] | Potency [7] | Potency [8] | Potency [19] | Potency [9] | Potency [14] | Potency [15] | Potency [16] | Potency [17] | Potency [18]
active: Potency [10] 10.6 µM | Potency [11] 43.6 µM

Clc1ccc2ccccc2c1
inactive: Potency [1] | Potency [2] | Potency [3] | Potency [4] | Potency [5] | Potency [6] | Potency [7] | Potency [8] | Potency [19] | Potency [9] | Potency [10] | Potency [11] | Potency [14] | Potency [15] | Potency [16] | Potency [17] | Potency [18]

O=C(CCCN1CCC2(CC1)C(=O)NCN2c1ccccc1)c1ccc(F)cc1
active: Potency [2] 6.01 µM | Potency [16] 1.5 µM
inactive: Potency [1] | Potency [3] | Potency [4] | Potency [5] | Potency [6] | Potency [7] | Potency [8] | Potency [9] | Potency [12] | Potency [13] | Potency [14] | Potency [15] | Potency [17]

BrCC(Br)(Br)Br
inactive: Potency [1] | Potency [2] | Potency [3] | Potency [4] | Potency [5] | Potency [6] | Potency [7] | Potency [8] | Potency [19] | Potency [9] | Potency [11] | Potency [12] | Potency [13] | Potency [14] | Potency [15] | Potency [16] | Potency [17] | Potency [18]

Clc1cc(C(Cl)(Cl)Cl)cnc1Cl
inactive: Potency [1] | Potency [2] | Potency [3] | Potency [4] | Potency [5] | Potency [6] | Potency [7] | Potency [8] | Potency [9] | Potency [10] | Potency [11] | Potency [12] | Potency [13] | Potency [14] | Potency [15] | Potency [16] | Potency [17] | Potency [18]

O=C1c2ccccc2C(=O)c2ccccc21
inactive: activity change, negative = cytotoxicity [1] 8.6% [at 19 µM] | activity change [2] -0.0358% [at 11.8 µM, active compounds read high] | activation [3] 8.4% [at 15.8 µM] | activation [4] 0.614% [at 11.8 µM] | activation [5] 1.15% [at 13.5 µM] | activation [6] -4.38% [at 13.6 µM] | activity change, negative = cytotoxicity [7] 2.91% [at 13.5 µM] | activity change, negative = cytotoxicity [8] 1.32% [at 13.5 µM] | activity change, negative = cytotoxicity [19] 5.09% [at 13.5 µM] | activation [9] -1.94% [at 13.5 µM] | activation [11] -4.26% [at 15.9 µM] | activity, negative = inhibition [12] 2.2% [at 12.6 µM] | activation [14] -2.22% [at 19 µM] | activity change, negative = inhibition [15] -5.21% [at 18.9 µM] | activation [17] -2.1% [at 19 µM] | activity change, negative = inhibition [18] -1.46% [at 18.9 µM]

CCC(C)Br (stereo unspecified)
inactive: Potency [1] | Potency [2] | Potency [3] | Potency [4] | Potency [5] | Potency [6] | Potency [7] | Potency [8] | Potency [19] | Potency [9] | Potency [10] | Potency [13] | Potency [14] | Potency [15] | Potency [16] | Potency [17] | Potency [18]

S=C=Nc1ccccc1
inactive: Potency [1] | Potency [2] | Potency [3] | Potency [4] | Potency [5] | Potency [6] | Potency [7] | Potency [8] | Potency [19] | Potency [9] | Potency [10] | Potency [11] | Potency [12] | Potency [13] | Potency [14] | Potency [16] | Potency [17]

Cc1cc(C)nc(Nc2ccccc2)n1
inactive: Potency [1] | Potency [2] | Potency [3] | Potency [4] | Potency [5] | Potency [6] | Potency [7] | Potency [8] | Potency [9] | Potency [10] | Potency [11] | Potency [13] | Potency [14] | Potency [15] | Potency [16] | Potency [17]

N#CC(Br)(Br)C(N)=O
active: Potency [12] 0.0047 µM
inactive: Potency [1] | Potency [2] | Potency [3] | Potency [4] | Potency [5] | Potency [6] | Potency [7] | Potency [8] | Potency [19] | Potency [9] | Potency [10] | Potency [13] | Potency [14] | Potency [17]
